# PubChem BioAssay (NCI)
# Compounds without any hit were thinned out: in the full panel of roughly 79,000, 15% have a hit. Unmarked numbers belong to inactive results. The source made the active and inactive calls. Rule as the data show it: active = growth inhibition above about 70%; inactive = the rest.
# Key:
# [1] = NCI Yeast Anticancer Drug Screen. Data for the rad50 strain (AID 155);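 also: 0% = growth of vehicle-only cultures of the same strain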; conditions: S. cerevisiae rad50 strain growth inhibition, stronger effect = higher value
# In short: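 Vehicle-treated cultures provide the reference for the growth inhibition reported for compound-exposed, repair-deficient yeast.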
# [2] = NCI Yeast Anticancer Drug Screen. Data for the mec2-1 strain (AID 157); conditions: S. cerevisiae mec2-1 strain, stronger effect = higher value
# In short: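 Readout is yeast growth inhibition, normalised to vehicle-treated controls, in the mec2-1 strain exposed to compound.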
# [3] = NCI Yeast Anticancer Drug Screen. Data for the sgs1 mgt1 strain (AID 161);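 also: 0% = growth of cultures given vehicle only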; conditions: S. cerevisiae sgs1 mgt1 strain, stronger effect = higher value
# In short: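 Percent growth inhibition was derived by comparing compound-exposed mutant yeast with vehicle-exposed cultures. The strain carries alterations in DNA damage repair.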
# [4] = NCI Yeast Anticancer Drug Screen. Data for the cln2 rad14 strain (AID 165);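 also: 0% = growth equal to vehicle treated cultures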; conditions: S. cerevisiae cln2 rad14 strain, stronger effect = higher value
# In short: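 Relative to vehicle controls, growth inhibition of compound-treated cln2 rad14 yeast was recorded.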
# [5] = NCI Yeast Anticancer Drug Screen. Data for the bub3 strain (AID 167); conditions: S. cerevisiae bub3 mutant strain, stronger effect = higher value
# In short: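 Mutant yeast screening strain plus compound; vehicle-treated cultures serve as the 0% inhibition reference.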
# [6] = NCI Yeast Anticancer Drug Screen. Data for the mlh1 rad18 strain (AID 175); conditions: S. cerevisiae mlh1 rad18 strain growth inhibition, stronger effect = higher value
# In short: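 Test agents were incubated with a yeast strain of defined genotype (DNA damage repair defect). Inhibition of growth was derived by comparison with vehicle-exposed cultures.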
# [7] = at 5.0 µM (retest, dose inferred, filed as 0.5)
# [8] = at 50.0 µM (retest, dose inferred, filed as 5.0)
Structure (SMILES),"growth inhibition [1, 7]","growth inhibition [1, 8]",growth inhibition ([1]; at 50.0 µM),"growth inhibition [2, 7]","growth inhibition [2, 8]",growth inhibition ([2]; at 50.0 µM),"growth inhibition [3, 7]","growth inhibition [3, 8]",growth inhibition ([3]; at 50.0 µM),"growth inhibition [4, 7]","growth inhibition [4, 8]",growth inhibition ([4]; at 50.0 µM),"growth inhibition [5, 7]","growth inhibition [5, 8]",growth inhibition ([5]; at 50.0 µM),"growth inhibition [6, 7]","growth inhibition [6, 8]",growth inhibition ([6]; at 50.0 µM)
O=C(c1ccc2ccccc2c1)N1CC1,-27%,23%,71.8% (active),-6%,-12%,-1.65%,-14%,5%,41.8%,-12%,57%,66.5%,2%,54%,58.9%,-24%,52%,63.2%
CCCCCc1cc(/C=C2/N=C(c3ccc[nH]3)C=C2OC)[nH]c1C,47%,77% (active),83.9% (active),49%,81% (active),85.5% (active),75% (active),86% (active),86.8% (active),46%,81% (active),84.3% (active),80% (active),79% (active),83.8% (active),71% (active),77% (active),84% (active)
C#CC(/C=C/Cl)(CC)OC(N)=O (stereo not given),3%,13%,1.8%,4%,5%,11.6%,3%,5%,-2%,6%,-7%,75.8% (active),0%,43%,55.9%,9%,16%,31.2%
CC(=O)[O][Hg][c]1ccc(N)[c]([Hg][O]C(C)=O)c1,99% (active),98% (active),99.5% (active),99% (active),99% (active),99.5% (active),99% (active),99% (active),99.5% (active),99% (active),98% (active),98.7% (active),99% (active),99% (active),99.2% (active),99% (active),99% (active),99.1% (active)
C[CH2][Pb]([CH2]C)([CH2]C)[O]C(=O)COc1ccc(Cl)cc1Cl,29%,84% (active),91.5% (active),14%,89% (active),95.1% (active),3%,94% (active),95% (active),2%,91% (active),85.7% (active),-4%,95% (active),95.6% (active),29%,96% (active),97% (active)
